{"source": "the supplement of paper PMC10981050", "note": "Where a name gives a salt, the structure may show the parent alone.", "data": [{"system": "MARIMO", "test": "cell viability relative to vehicle control; higher = less cytotoxic", "conditions": "10 µM; SRSF2 genotype: SRSF2 wt/wt", "in_short": "(§1)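 CRISPR-edited mutant clones and isogenic wild-type clones from four leukaemia lines were screened against Selleck bioactive, kinase and epigenetic probe libraries, with identity-inconsistent compounds excluded. Each compound was acoustically dispensed at a single 10 µM dose into 384-well plates holding 2000 cells in 50 µL medium per well. After 48 h the supernatant was removed and CellTiter-Glo luminescence was read. Viability was expressed as percent of the on-plate vehicle control and analysed in Genedata Screener.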", "units": {"cell viability": "%"}, "values": [{"compound": "NC(=O)c1cccc(N)c1", "note": "[INO-1001 (3-Aminobenzamide)]", "cell viability": 97.8}, {"compound": "C=CC(=O)Nc1cc(N2CCN(CC)CC2)ccc1Nc1cc(N(C)C(=O)Nc2c(Cl)c(OC)cc(OC)c2Cl)ncn1", "cell viability": 31.7}, {"compound": "COc1cc(C(=O)NC2CCCNC2)cc(OC)c1OC", "note": "(centres undefined) [Troxipide]", "cell viability": 106}, {"compound": "FC(F)(F)Oc1ccc(-c2ccc3nnc(C(F)(F)F)n3c2)cc1", "cell viability": 97.8}, {"compound": "C[Si](C)(C)CCOCn1ccc2c(-c3cn[nH]c3)ncnc21", "cell viability": 106}, {"compound": "CCCNC(=O)Nc1ccc(Oc2ncnc3cc(OC)c(OC)cc23)cc1Cl", "cell viability": 113}, {"compound": "Cc1nc(=O)c2cc(CN(C)c3ccc(C(=O)N[C@@H](CCC(=O)O)C(=O)O)s3)ccc2[nH]1", "note": "[Raltitrexed (Tomudex)]", "cell viability": 105}, {"compound": "Cc1ccc(C)c(OCCCC(C)(C)C(=O)O)c1", "note": "[Gemfibrozil (Lopid)]", "cell viability": 106}, {"compound": "O=C1OC(COc2ccccc2[N+](=O)[O-])CC1Cc1ccccc1", "note": "(centres undefined)", "cell viability": 103}, {"compound": "CCC(=O)O[C@@H]1CC(=O)O[C@H](C)C/C=C/C=C/[C@H](O)[C@H](C)C[C@H](CC=O)[C@H](O[C@@H]2O[C@H](C)[C@@H](O[C@H]3C[C@@](C)(O)[C@@H](OC(=O)CC)[C@H](C)O3)[C@H](N(C)C)[C@H]2O)[C@H]1OC", "note": "[Midecamycin]", "cell viability": 102}, {"compound": "CO[C@@]1(NC(=O)CSC[C@@H](N)C(=O)O)C(=O)N2C(C(=O)O)=C(CSc3nnnn3C)CS[C@@H]21", "note": "[Cefminox Sodium]", "cell viability": 109}, {"compound": "CNC[C@H](O)[C@@H](O)[C@H](O)[C@H](O)CO", "note": "[Meglumine]", "cell viability": 106}, {"compound": "CCCCCCCCCCCCCC(=S)NCCCC[C@H](NC(=O)OCc1ccccc1)C(=O)Nc1ccccc1", "note": "[Thiomyristoyl]", "cell viability": 97.3}, {"compound": "Cc1cc(C(=O)NOCCO)c(Nc2ccc(I)cc2F)n(C)c1=O", "cell viability": 36.3}]}, {"system": "MOLM14", "test": "cell viability relative to vehicle control; higher = less cytotoxic", "conditions": "10 µM; SRSF2 genotype: SRSF2 P95H/wt", "in_short": "as §1", "units": {"cell viability": "%"}, "values": [{"compound": "Cc1cc(=O)oc2c(C=O)c(O)ccc12", "cell viability": 94.8}, {"compound": "Cc1oncc1C(=O)Nc1ccc(C(F)(F)F)cc1", "note": "[Leflunomide]", "cell viability": 102}, {"compound": "CCn1c(C(=O)N(C2CC2)C2CC2)cc2c3c(ncn3C)c(Nc3cc(C)n(C)n3)nc21", "cell viability": 41.6}, {"compound": "CC(/C=C1\\SC(=S)N(CC(=O)O)C1=O)=C\\c1ccccc1", "note": "[Epalrestat]", "cell viability": 106}, {"compound": "O=c1[nH]c(=O)n(C2CCCO2)cc1F", "note": "(centres undefined)", "cell viability": 99.7}, {"compound": "CC(C(=O)O)c1ccc2c(c1)Cc1cccnc1O2", "note": "(centres undefined) [Pranoprofen]", "cell viability": 102}, {"compound": "CC1C(=O)OC2C(O)C34C5CC(C(C)(C)C)C36C(OC(=O)C6O)OC4(C(=O)O5)C12O", "note": "(centres undefined) [Ginkgolide B]", "cell viability": 107}, {"compound": "Cc1nc(N(C)C(=O)Cc2ccc(-c3ccccn3)cc2)sc1S(N)(=O)=O", "note": "[Pritelivir (BAY 57-1293)]", "cell viability": 108}, {"compound": "N[C@@H]1CCCN(c2c(/C=C3\\SC(=O)NC3=O)cccc2-c2ccccc2)C1", "cell viability": 90.8}, {"compound": "CCCCNc1ncc(-c2ccc(CN3CCOCC3)cn2)c(NC2CCC(O)CC2)n1", "note": "(centres undefined)", "cell viability": 7.3}, {"compound": "CCCc1cc(C(N)=S)ccn1", "note": "[Protionamide (Prothionamide)]", "cell viability": 95.4}, {"compound": "CC(C(=O)O)c1ccc2c(c1)CC(=O)c1ccccc1S2", "note": "(centres undefined) [Zaltoprofen]", "cell viability": 99.1}, {"compound": "COc1ccc2cc1Oc1ccc(cc1)C[C@H]1c3c(cc4c(c3Oc3cc5c(cc3OC)CCN(C)[C@@H]5C2)OCO4)CCN1C", "note": "[Cepharanthine]", "cell viability": 25.4}, {"compound": "CC(COc1ccccc1Cc1ccccc1)N1CCCCC1", "note": "(centres undefined) [Benproperine phosphate]", "cell viability": 82.5}, {"compound": "Nc1nonc1C(=Nc1ccc(F)c(Cl)c1)NO", "cell viability": 93.8}, {"compound": "CC(C)N(CCC(=O)c1ccc2ccccc2c1)Cc1ccccc1", "cell viability": 0.58}, {"compound": "O=C(NCCN1CCOCC1)c1ccc(Cl)cc1", "cell viability": 97.6}, {"compound": "CCS(=O)(=O)CCn1c([N+](=O)[O-])cnc1C", "note": "[Tinidazole]", "cell viability": 95.1}, {"compound": "CCOc1ccc(Cc2cc([C@]34OC[C@](CO)(O3)[C@@H](O)[C@H](O)[C@H]4O)ccc2Cl)cc1", "note": "[Ertugliflozin]", "cell viability": 103}, {"compound": "OC[C@H]1O[C@@](CO)(O[C@H]2O[C@H](CO)[C@@H](O)[C@H](O)[C@H]2O)[C@@H](O[C@H]2O[C@H](CO)[C@@H](O)[C@H](O)[C@H]2O)[C@@H]1O", "note": "[Melezitose]", "cell viability": 102}, {"compound": "O=C(O)CCCC[C@@H]1SC[C@@H]2NC(=O)N[C@@H]21", "note": "[Biotin (Vitamin B7)]", "cell viability": 102}, {"compound": "Cc1nnc(C(=O)NC(C)(C)c2nc(C(=O)NCc3ccc(F)cc3)c(O)c(=O)n2C)o1", "note": "[Raltegravir (MK-0518)]", "cell viability": 98.1}, {"compound": "CCOC(=O)C=Cc1ccc(OC)cc1", "note": "[Ethyl 4-Methoxycinnamate]", "cell viability": 83.9}, {"compound": "CCNC(=O)[C@@H]1CCCN1C(=O)[C@H](CCCN=C(N)N)NC(=O)[C@H](CC(C)C)NC(=O)[C@@H](CC(C)C)NC(=O)[C@H](Cc1ccc(O)cc1)NC(=O)[C@H](CO)NC(=O)[C@H](Cc1c[nH]c2ccccc12)NC(=O)[C@H](Cc1cnc[nH]1)NC(=O)[C@@H]1CCC(=O)N1", "note": "[S3718 Leuprolide Acetate.cdx]", "cell viability": 103}, {"compound": "CCCCOc1ccc(C(=O)Nc2ccc(F)cc2F)cc1", "cell viability": 100}, {"compound": "O=C(NC1CCN(CCCCC2(C(=O)NCC(F)(F)F)c3ccccc3-c3ccccc32)CC1)c1ccccc1-c1ccc(C(F)(F)F)cc1", "note": "[Lomitapide Mesylate]", "cell viability": 0.26}, {"compound": "NC(=O)c1cccc(N)c1", "note": "[INO-1001 (3-Aminobenzamide)]", "cell viability": 100}, {"compound": "C=CC(=O)Nc1cc(N2CCN(CC)CC2)ccc1Nc1cc(N(C)C(=O)Nc2c(Cl)c(OC)cc(OC)c2Cl)ncn1", "cell viability": 0.69}, {"compound": "COc1cc(C(=O)NC2CCCNC2)cc(OC)c1OC", "note": "(centres undefined) [Troxipide]", "cell viability": 103}, {"compound": "FC(F)(F)Oc1ccc(-c2ccc3nnc(C(F)(F)F)n3c2)cc1", "cell viability": 95.2}, {"compound": "C[Si](C)(C)CCOCn1ccc2c(-c3cn[nH]c3)ncnc21", "cell viability": 95.9}, {"compound": "CCCNC(=O)Nc1ccc(Oc2ncnc3cc(OC)c(OC)cc23)cc1Cl", "cell viability": 92}, {"compound": "Cc1nc(=O)c2cc(CN(C)c3ccc(C(=O)N[C@@H](CCC(=O)O)C(=O)O)s3)ccc2[nH]1", "note": "[Raltitrexed (Tomudex)]", "cell viability": 104}, {"compound": "Cc1ccc(C)c(OCCCC(C)(C)C(=O)O)c1", "note": "[Gemfibrozil (Lopid)]", "cell viability": 106}, {"compound": "O=C1OC(COc2ccccc2[N+](=O)[O-])CC1Cc1ccccc1", "note": "(centres undefined)", "cell viability": 108}, {"compound": "CCC(=O)O[C@@H]1CC(=O)O[C@H](C)C/C=C/C=C/[C@H](O)[C@H](C)C[C@H](CC=O)[C@H](O[C@@H]2O[C@H](C)[C@@H](O[C@H]3C[C@@](C)(O)[C@@H](OC(=O)CC)[C@H](C)O3)[C@H](N(C)C)[C@H]2O)[C@H]1OC", "note": "[Midecamycin]", "cell viability": 93.3}, {"compound": "CO[C@@]1(NC(=O)CSC[C@@H](N)C(=O)O)C(=O)N2C(C(=O)O)=C(CSc3nnnn3C)CS[C@@H]21", "note": "[Cefminox Sodium]", "cell viability": 96}, {"compound": "CNC[C@H](O)[C@@H](O)[C@H](O)[C@H](O)CO", "note": "[Meglumine]", "cell viability": 101}, {"compound": "CCCCCCCCCCCCCC(=S)NCCCC[C@H](NC(=O)OCc1ccccc1)C(=O)Nc1ccccc1", "note": "[Thiomyristoyl]", "cell viability": 82}, {"compound": "Cc1cc(C(=O)NOCCO)c(Nc2ccc(I)cc2F)n(C)c1=O", "cell viability": 43.5}]}]}
